Rab9 prom act – activates the Rab9 promoter | Huh7 Rab9 promoter-luciferase reporter, luminescence, 24 h | Potency, µM (doses to about 9.22 µM), for inactives: at the highest dose activation, negative = inhibition, most hits filed as activators | 320,000 compounds, 2.8% hits | AID 485297; further: % of control where 0% means no effect; nearly all actives have a fitted effect of over 60% in size
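Rab9 promoter-driven luciferase in stably transfected Huh7 cells; 1500 cells/well rested 2 h, exposed to compound in DMSO for 24 h at 37 °C, 5% CO2. Luminescence read 10 min after adding luciferase reagent at ambient temperature.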
ELG1 genotox – induces genotoxicity in HEK293T cells with luciferase-tagged ELG1. HEK293T ELG1-luciferase reporter, luminescence, 16 h. Potency, µM (highest dose often 46 µM), without a hit: top-dose activity change, positive = activation, actives largely listed as activators. 330,000 compounds, 1.3% hits. AID 504466; further: % of control where 0% means no effect; nearly all actives have a fitted effect of over 60% in size
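Genotoxic stress is detected as increased luminescence from luciferase-tagged ELG1 in HEK293T cells, measured with ONE-Glo after a 16 hr treatment at 37 °C.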
NPC1 prom act – activators of NPC1 promoter; Huh7 NPC1 promoter luciferase reporter, 24 h; Potency, µM (highest dose often 9.22 µM), for inactives: top-dose activation, hits mostly activators; 320,000 compounds, 2.4% hits; AID 485313; further: % of control where 0% means no effect; nearly all actives have a fitted effect of over 60% in size
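NPC1 promoter–luciferase Huh7 cells; 24 h compound; luminescence.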
ELG1 DNA repair – blocks ELG1-dependent DNA repair in HEK293T cells. HEK293T ELG1-luciferase reporter, luminescence, 16 h; DNA damage induced by 5-fluorouridine. Potency, µM (highest dose often 46.1 µM), inactives show at the highest dose activity change, negative = inhibition, actives largely listed as inhibitors. 330,000 compounds, 2.3% hits. AID 504467; further: on the % scale 0 is the no-effect control and ±100 the full control effect; nearly all actives have a fitted effect of over 55% in size
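5-Fluorouridine DNA damage + compound/DMSO, 2,000 cells/well, 16 h, 37 °C/5% CO2. ONE-Glo, 30 min RT, luminescence. Readout = decrease in reporter signal.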
FLuc modulator – inhibits or activates purified firefly luciferase, miR-21 counter-screen; 360,000 compounds, 6.9% hits; AID 588342; Potency, µM (highest dose often 57.5 µM), for inactives: top-dose activity change, negative = inhibition, actives largely listed as inhibitors; P08659; purified FLuc, Km substrates, luminescence inhibition;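 further: plate controls were vehicle for no effect and reference inhibitor for full effect; nearly all actives have a fitted effect of over 55% in size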
Target sequence (P08659 whole entry, looked up): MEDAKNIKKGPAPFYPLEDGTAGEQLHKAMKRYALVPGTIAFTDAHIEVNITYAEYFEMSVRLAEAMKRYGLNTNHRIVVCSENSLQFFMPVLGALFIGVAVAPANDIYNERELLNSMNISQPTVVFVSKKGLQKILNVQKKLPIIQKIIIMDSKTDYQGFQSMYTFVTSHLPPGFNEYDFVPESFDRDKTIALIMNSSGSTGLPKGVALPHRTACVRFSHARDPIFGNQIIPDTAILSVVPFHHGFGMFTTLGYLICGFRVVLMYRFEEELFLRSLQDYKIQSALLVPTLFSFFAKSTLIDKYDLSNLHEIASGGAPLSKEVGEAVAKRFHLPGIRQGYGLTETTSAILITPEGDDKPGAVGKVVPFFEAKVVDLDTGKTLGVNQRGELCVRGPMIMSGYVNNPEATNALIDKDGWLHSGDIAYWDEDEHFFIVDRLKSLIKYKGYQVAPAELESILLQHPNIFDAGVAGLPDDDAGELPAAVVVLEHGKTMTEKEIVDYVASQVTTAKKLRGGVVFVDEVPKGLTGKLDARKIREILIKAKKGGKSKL
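Biochemical qHTS of compounds, final roughly 60 µM downward over six points, against 10 nM purified firefly luciferase using Km concentrations of substrates (10 uM D-luciferin, 10 uM ATP) in Tris acetate pH 7.5 buffer; luminescence output.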
SMN2 splice enh – increases expression of the SMN2 splice variant; HEK293 SMN2-luciferase splicing reporter, luminescence, 30-36 h; AID 1458; 210,000 compounds, 2.8% hits; Potency, µM (series often up to 46.1 µM), for the others: at the top dose activity change, positive = activation, actives largely listed as activators; further: % of control where 0% means no effect; nearly all actives have a fitted effect of over 55% in size
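HEK293 cells carry an SMN2 […]–luciferase reporter in which exon 7 inclusion puts luciferase in frame. Cells were plated 10-12 h before compound addition, then incubated 30-36 h at 37C. ONE-Glo luminescence was read; sodium butyrate at 4.5 mM final served as control.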
Starred values were filed as active, the others as inactive; ? = inconclusive; . = no result given; [ ] = another dose, or the depositor's remark. Most compounds without a hit are left out; they make up all but 9.3% or so of the library. The call rests on the fitted dose curve; in most records, active means well fitted curve in the direction sought with a large enough effect; inconclusive means small, poorly fitted or top-dose-only effect, or another doubt; inactive means no such curve, though single readings can be large; an effect the other way counts as inactive or inconclusive. Potency means the concentration at half of the fitted maximal effect.

SMILES	Rab9 prom act	ELG1 genotox	NPC1 prom act	ELG1 DNA repair	FLuc modulator	SMN2 splice enh
O=C(CSc1ccncc1)Nc1ccc(S(=O)(=O)Nc2nccs2)cc1	-1.7%	2.9%	-1.5%	0.2%	-4.2%	-2.7%
Cn1c(C(=O)NCc2cccs2)cc2oc3ccccc3c21	?	-2.3%	1.4%	-1.7%	13.5µM*	4.47µM*
Cc1ccc(SC(c2ccccc2)C(Cn2cncn2)C(=O)c2ccccc2)cc1 (centres undefined)	1.5%	4.8%	-7.0%	7.2%	-18.4%	-5.0%
COc1ccc(C(=O)C(CN2CCOCC2)c2ccccc2)cc1 (centres undefined)	-15.6%	-0.7%	-3.0%	?	-2.3%	-74.3%
Cc1ccc(Nc2nc(CSc3nnc(-c4cccnc4)n3-c3ccccc3C)cs2)cc1	1.6%	0.9%	2.7%	-28.8%	10.7µM*	-43.6%
CC(=O)Oc1ccc(C(=O)Nc2ccc(C3(C#N)CCCC3)cc2)cc1	2µM*	4.5%	1.26µM*	?	?	.
CC(=O)c1cccc(-n2c(=O)c3c4c(sc3n(CC(=O)Nc3ccccc3F)c2=O)CN(C(C)=O)CC4)c1	.	.	.	.	-1.3%	-7.0%
CCn1c(O)c(N=NC(=O)c2cccs2)c2ccccc21	2.1%	-8.6%	?	?	16.9µM*	1.1%
CCOC(=O)c1cccc(NC(=O)c2cc3sccc3n2C)c1	0.891µM*	?	0.355µM*	?	23.9µM*	14.1µM*
CN(C(=O)Nc1ccc(Cl)cc1Cl)[C@H]1c2cc(Br)ccc2OC[C@H]1CO	-5.8%	-16.1%	-4.7%	20.6µM*	19.5%	-16.8%
Cc1cc(C(=O)COC(=O)CNC(=O)c2ccc(Cl)c(Cl)c2)c(C)n1Cc1ccco1	-3.1%	2.1%	-2.1%	13.6%	-11.8%	4.3%
CCc1ccc(N=CC2=C(O)CC(c3ccco3)CC2=O)cc1 (centres undefined)	-0.5%	5.7%	2.0%	?	?	-5.7%
COc1cc(OC)cc(-c2nnc(SCc3ccc(C(=O)O)cc3)o2)c1	-1.4%	0.3%	-2.8%	1.8%	-2.7%	.
Cc1cc(C)cc(NC(=O)N2CCC(CN3CCOCC3)CC2)c1	.	.	.	.	-8.5%	.
CN1C(=O)C2(Oc3ccccc3C3CC(c4ccccc4)=NN32)c2ccccc21 (centres undefined)	-12.4%	0.2%	2.8%	?	?	11.2%
O=C(O)CCCCCNC(=O)Nc1ccc2c(c1)OCCO2	-32.5%	5.0%	-0.5%	?	9.53µM*	.
C=CCN1C(=O)/C(=C\C(C)=C\c2ccccc2)SC1=S	1.4%	?	13.9%	?	8.49µM*	.
Cc1onc(-c2c(Cl)cccc2Cl)c1C(=O)c1c[nH]c(C(=O)NCC2CCCO2)c1 (centres undefined)	1.1%	-5.3%	-5.6%	18.3µM*	-3.7%	-22.7%
Cc1ccc(C(=O)Nc2cccc(N(C)S(C)(=O)=O)c2)cc1S(=O)(=O)Nc1ccccc1	-2.8%	-9.2%	2.5%	?	-3.4%	-2.6%
COc1cc2c(cc1NC(=O)Cc1ccc(C)cc1)oc1ccccc12	?	12.2%	20.5%	?	15.1µM*	8.91µM*
Cc1ccc(-c2cc(C(=O)Nc3cccnc3)c3ccccc3n2)o1	15.7%	-0.4%	-0.3%	?	6.01µM*	2.8%
COc1ccc(C(=O)CC(=O)c2ccc(OC)cc2)cc1	15.2%	6.5%	18.7%	?	19µM*	.
CCOc1ccc(NC(=O)Cn2nnc(C(=O)NCc3ccccc3OC)c2N)cc1	13.0%	0.4%	0.7%	-7.1%	-1.3%	-6.8%
CN(C)S(=O)(=O)Nc1ccc(NS(=O)(=O)N(C)C)c(S(=O)(=O)c2ccccc2)c1	-2.4%	4.6%	2.8%	-0.1%	3.1%	-2.3%
CC(=O)N1CCCN(C(=O)c2cc(COc3c(F)cccc3F)on2)CC1	13.4%	-1.9%	0.2%	-16.7%	3.2%	.
SMILES	Rab9 prom act	ELG1 genotox	NPC1 prom act	ELG1 DNA repair	FLuc modulator	SMN2 splice enh
Cc1ccc2sc(NC(=O)c3cccc(N4C(=O)CCC4=O)c3)nc2c1C	10.6%	2.2%	16.9%	?	1.9µM*	.
COc1ccc(C(=O)NNC(=O)c2ccncc2)cc1	3.2%	1.0%	0.2%	26.0%	-4.7%	-10.4%
CCOC(=O)c1sc(/N=C/c2ccc(O)cc2O)cc1C	9.5%	6.6%	9.7%	26.9%	1.35µM*	-2.3%
Cc1[nH]n(-c2ccccc2)c(=O)c1/C=N/NC(=O)c1cccc([N+](=O)[O-])c1	-14.3%	-4.8%	-20.2%	0.0%	8.49µM*	-70.4%
OCc1ncc(-c2ccccc2)s1	15.6%	10.9%	12.3%	?	-11.9%	.
O=C1c2ccccc2C(=O)N1Cc1cccnc1	-3.0%	0.5%	-8.0%	26.7%	0.6%	1.9%
CC(C)(C)C(=O)Nc1nc2cc3c(cc2s1)OCO3	1.12µM*	?	2µM*	?	4.78µM*	.
CCN(CC(=O)Nc1c(F)cccc1F)C(=O)C1CC(=O)N(c2ccccc2OC)C1 (centres undefined)	5.8%	-4.4%	9.0%	6.2%	-3.0%	.
O=C(Nc1cccc(Cl)c1)N1N=CCC1c1ccccc1 (centres undefined)	-1.0%	-2.6%	0.9%	-9.4%	-2.8%	.
O=C1[C@@H]2CSC(c3ccc(C(F)(F)F)cc3)N2C(=O)N1c1ccccc1 (some centres undefined)	.	.	.	.	-0.4%	-6.1%
Fc1ccc(-n2nnc(-c3ccccc3Br)n2)cc1	-0.2%	-4.2%	-0.1%	6.3%	4.3%	.
N#Cc1c(CSCC(=O)O)cc(=O)n2c1[nH]c1ccccc12	-2.8%	-1.2%	-1.9%	-9.0%	?	.
N#Cc1ccsc1NC(=O)CCS(=O)(=O)c1ccccc1	0.3%	0.4%	-6.2%	16.2%	0.2%	.
Cc1[nH]nc(N)c1N=Nc1ccc(Br)cc1	-2.1%	17.2%	4.9%	21.4%	?	11.1%
Nc1ncnc(Nc2ccccc2C(F)(F)F)n1	-3.3%	0.4%	19.7%	-3.8%	4.8%	-5.8%
COc1ccc(/C=C2\SC(=S)N(CCC(=O)Nc3ccc(C(=O)O)cc3)C2=O)cc1	-0.5%	?	12.2%	3.1%	3.01µM*	.
Cc1ccc(C(C)C)c(OCC(=O)Nc2ccc3c(c2)nc(CCNC(=O)c2ccco2)n3C)c1	.	.	.	.	-7.2%	2.2%
Cn1cc(C(=O)N/N=C/C(Br)=C/c2ccccc2)ccc1=O	3.8%	12.1%	1.1%	-12.0%	19µM*	4.3%[1.84 µM]
COc1ccc(C(=O)Nc2ccc(NC(=O)c3ccco3)c(Cl)c2)cc1OC	3.9%	-0.4%	-3.1%	-24.2%	-2.5%	-17.3%

Screening results deposited in PubChem BioAssay by National Center for Advancing Translational Sciences (NCATS).
